Screening data from PubChem.
ALDH1A1 block = ALDH1A1 (human) enzyme inhibition | actives 7.3% (n = 220,000) | P00352 | Potency, µM (titrated, usually from 75.3 µM), most hits filed as inhibitors | Purified ALDH1A1, NADH fluorescence, propionaldehyde substrate
Target sequence (P00352 whole entry, looked up): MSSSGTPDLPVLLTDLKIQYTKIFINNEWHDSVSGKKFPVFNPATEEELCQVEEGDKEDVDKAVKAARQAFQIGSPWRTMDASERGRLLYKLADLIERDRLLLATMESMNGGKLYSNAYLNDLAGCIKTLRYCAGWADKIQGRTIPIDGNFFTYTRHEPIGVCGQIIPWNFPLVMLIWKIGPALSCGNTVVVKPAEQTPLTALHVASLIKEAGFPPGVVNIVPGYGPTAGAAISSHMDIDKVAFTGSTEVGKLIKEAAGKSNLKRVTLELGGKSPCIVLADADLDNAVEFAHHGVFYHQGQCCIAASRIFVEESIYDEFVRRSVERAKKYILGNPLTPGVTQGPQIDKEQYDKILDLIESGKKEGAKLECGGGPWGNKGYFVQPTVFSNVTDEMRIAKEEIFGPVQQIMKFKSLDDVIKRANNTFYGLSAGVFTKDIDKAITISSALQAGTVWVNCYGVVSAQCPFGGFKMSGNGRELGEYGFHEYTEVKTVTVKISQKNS
HPGD block = blocks human HPGD enzyme activity | P15428 | purified HPGD, NADH fluorescence kinetic, PGE2 substrate | Potency, µM, usual class: inhibitors | actives 4.3% (n = 150,000)
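NADH formation kinetics: reaction with 30 uM PGE2 and 1 mM NAD+ (final), 20 nM enzyme, Tris-HCl pH 8 with Tween 20, after 15 min compound preincubation at room temperature. Fluorescence change, last versus first of five reads.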
IMPase cell inh = membrane-permeable compound that blocks inositol monophosphatase | P97697 | CHO-M1 cells, IP1 accumulation, HTRF TR-FRET ratio | inhibition (IP1 accumulation), % at 46.1 µM | 120,000 tested, under 10 active; active means well fitted curve in the direction sought with a large enough effect in the signal ratio, not every such curve was filed as active; inconclusive means small, poorly fitted or top-dose-only effect, or a change in a side signal; inactive means no such curve, though single readings can be large or run the other way; the % refers to the signal ratio;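 further: cells stimulated with carbachol in lithium chloride buffer; higher means more IMPase inhibition seen as more IP1 and lower FRET ratio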
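Seeded CHO-M1 cells were dosed with compound at up to 46 uM, stimulated with carbachol for 30 min, then lysed in IP-One detection reagents. Higher IP1 lowers the TR-FRET signal.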
IMPase Li inh = membrane-permeable IMPase blocker, potentiated with lithium. CHO-M1 cells, IP1 TR-FRET (IP-One), carbachol + lithium. Potency, µM (doses to about 59.4 µM), actives largely listed as inhibitors. actives 0.35% (n = 210,000). AID 1457; active means well fitted curve in the direction sought with a large enough effect; inconclusive means small, poorly fitted or top-dose-only effect, or another doubt; inactive means no such curve, though single readings can be large; an effect the other way counts as inactive or inconclusive;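 further: IP1 builds up when IMPase is blocked and the TR-FRET signal falls; nearly all actives have a fitted effect of over 50% in size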
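Steps: plate 2000 CHO-M1 cells per well and culture 16–30 h; add compound and lithium; incubate 30 min, 37C; add d2-IP1 tracer and Eu cryptate anti-IP1 antibody in lysis buffer; read after 10 min at room temperature.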
PNC assembly inh = blocks assembly of the perinucleolar compartment | PC3M PTB-GFP, PNC prevalence imaging, 16 h; stronger effect = lower value | activity change (PNC), negative = inhibition, % at 10 µM | actives 3.1% (n = 140,000) | AID 2417;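 active means readout at or below -70, meaning at least 70% loss of cells showing the perinucleolar compartment, a nuclear body marking cancer cells; inconclusive means readout between -30 and a set limit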
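Compounds are pinned in duplicate onto adhered PC3M cells stably expressing GFP-tagged PTB and incubated 16 h at 37 C. Cells are then fixed, nuclei stained with Hoechst, and PNC-positive cells counted.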
NPSR antagonist = blocks cAMP signaling of the human neuropeptide S receptor | Q6W5P4 | CHO-NPSR cells, cAMP TR-FRET, antagonist mode | Potency, µM (doses to about 38.3 µM), most hits filed as inhibitors | actives 1% (n = 220,000) | AID 1461; active means well fitted curve in the direction sought with a large enough effect; inconclusive means small, poorly fitted or top-dose-only effect, or another doubt; inactive means no such curve, though single readings can be large; an effect the other way counts as inactive or inconclusive; further: nearly all actives have a fitted effect of over 50% in size
Hits are given with their value; i = inactive; ? = inconclusive; nt = no result shown; [ ] = dose if it differs, or a comment. Compounds with a hit are over-represented: about 11% of the library has one in this group of screens. Unless noted, the call rests on the fitted dose curve; in most records, active means well fitted inhibition curve with a large enough effect (not every such curve was filed as active); inconclusive means small, poorly fitted or top-dose-only effect, or another doubt; inactive means no such curve, though single readings can be large or run the other way.

SMILES	ALDH1A1 block	HPGD block	IMPase cell inh	IMPase Li inh	PNC assembly inh	NPSR antagonist
COc1ccc(-c2nn(-c3ccccc3)cc2C(=O)n2nnc3ccccc32)cc1	?	?	i	?	i	10µM
Oc1ccc(N2CCN(C(=S)NCCc3ccccc3)CC2)cc1	11µM	i	i	i	i	i
Cc1cc(C(=O)NC(=S)Nc2ccccc2N2CCOCC2)ccc1[N+](=O)[O-]	10µM	i	nt	i	i	i
Cc1ccsc1/C=N/N1CCOCC1	i	nt	nt	i	nt	i
Cc1ccc(C2=NN(S(C)(=O)=O)C(c3cccs3)C2)cc1 (configuration not stated)	i	i	i	i	i	i
COC(=O)c1c(NC(=O)c2ccco2)sc(C(=O)Nc2ccc(F)cc2)c1C	i	?	i	i	?	i
CO/N=C/c1ccc(Sc2ccccc2)c([N+](=O)[O-])c1	i	i	i	i	i	i
CCOC(=O)Cc1csc(SCC(=O)NC2CCCCC2)n1	i	?	nt	i	i	i
C/C(=N\N=C\c1ccccc1F)c1nnn(-c2nonc2N)c1C	i	i	i	i	i	i
CCc1ccc(-c2c(C)sc(NC(=O)C3CCC3)c2C#N)cc1	i	i	nt	?	i	i
CCC(Oc1ccccc1)C(=O)N1CCN(c2ccccn2)CC1 (configuration not stated)	i	i	i	i	-131.9	i
CSc1ccccc1N=Cc1nc(-c2ccccc2)oc1O	5µM	?	i	i	i	?
C=CCC(NCc1ccco1)c1ccc(OC)cc1OC (configuration not stated)	i	i	i	i	i	i
O=C1CC(c2ccc(Cl)cc2)CC(=O)C1CS(=O)(=O)c1ccccc1 (configuration not stated)	7.1µM	nt	nt	i	nt	i
CC1CCc2cc(F)ccc2N1C(=O)CCl (configuration not stated)	0.141µM	nt	nt	i	nt	i
COc1cc(S(=O)(=O)N(Cc2ccc(C)cc2)Cc2ccco2)ccc1-n1cnnn1	12.6µM	i	i	i	i	i
Cn1nc(C(F)(F)F)c(/C=N/OC(=O)c2ccccc2)c1SCc1ccccc1Cl	i	nt	i	nt	?	i
O=C(NCc1ccco1)c1cnccn1	28µM	i	i	i	?	i
N#CC1=C(N)OC2=C(CN(Cc3ccccc3)C/C2=C\c2cccnc2)C1c1cccnc1 (configuration not stated)	1.3µM	i	i	i	i	i
COCC(=O)N1CCc2nc(-c3ccc(OC)cc3C)c3c(c2C1)CO[C@@H](c1ccccc1)C3	i[13.5 µM]	i	nt	i	nt	nt
CCn1c(SCC(=O)N/N=C/C=C/c2ccco2)nc2ccccc21	13µM	i	nt	i	i	i
CCCC1C2CN(C(C)C)CC=C2C(C#N)=C(N)C1(C#N)C#N (configuration not stated)	?	?	i	i	-92	i
CC(=O)c1c(C)nc2ccc(Br)cc2c1C(=O)O	?	i	?	1µM	i	i
COc1ccc(CC(=O)Nc2ccc(-c3noc(-c4ccc(Cl)cc4)n3)cc2)cc1	i	i	i	i	i	i
O=C(C1=C[C@H](C2CCCCC2)C[C@H](OCc2ccc(CO)cc2)O1)N1CCN(Cc2ccccc2)CC1	14.1µM	nt	nt	i	nt	?
Cc1cc(C)n2nc(SCc3nc4ccccc4[nH]3)nc2n1	i	i	i	i	?	i
Cc1ccc(Cn2c(CN3CCOCC3)nc3c2c(=O)n(C)c(=O)n3C)cc1	10µM	i	i	i	-100	i
COc1ccc(N2C(=O)c3cccc4cc(Br)cc(c34)C2=O)cc1	i	nt	nt	i	nt	i
O=C(CSc1nc2ccsc2c(=O)n1Cc1ccccc1)NCC1CCCO1 (configuration not stated)	?	nt	nt	i	nt	i
COc1ccc2c(c1OC)C(=O)OC2CC(=O)c1ccc(O)c(O)c1 (configuration not stated)	i	?	i	i	i	i
